Data from PubChem BioAssay (EPA / NIEHS).
The source made the active and inactive calls. How the source made its calls: active means hit-call score of the fitted dose curve at least 0.9, where 1 is the maximum; inactive means score below 0.9.

read-out: UDP glucuronosyltransferase (UGT1A1), UGT1A1 (gene 54658); assay: LTEA_HepaRG_UGT1A1: Life Technologies and Expression Analysis (LTEA) Assay for UDP glucuronosyltransferase (UGT1A1) using HepaRG (AID 2283538); conditions: mRNA level, 48 h; actives raise or lower the signal
Method: LTEA_HepaRG is a cell based, multiplexed-readout assay that uses HepaRG, a human liver cell line, with measurements taken at 48 hours after chemical dosing on a 96-well plate.LTEA_HepaRG_UGT1A1 is one of 102 assay component(s) measured in the LTEA HepaRG cell culture assay. It is a marker of Steatosis/NR mediated metabolism.Data from the assay component LTEA_HepaRG_UGT1A1 was analyzed into 1 endpoint. This assay endpoint, LTEA_HepaRG_UGT1A1, was analyzed with bidirectional fitting relative to DMSO as the negative control and baseline of activity. Using a type of inducible reporter, measures of mRNA induction for gain or loss-of-signal activity can be used to understand regulation of transcription factor activity. To generalize the intended target to other relatable targets, this assay endpoint is annotated to the transferase intended target family, where the subfamily is glucuronosyltransferase.
A total of 1060 chemcials from the ToxCast library were tested in eight-point concentration-response experiments. Cell culture and cytotoxicity assays were conducted at Thermo Fisher Scientific's Custom Services facility (Madison, WI). A single lot of human HepaRG cells (Thermo Fisher Scientific, Frederick, MD) was used for the cell culture experiments. 96-well format collagen type I coated plates of human HepaRG cells were prepared using established methods. Briefly, cryopreserved HepaRG cells were thawed, plated at a density of approximately 100,000 cells/well in HepaRG Thaw, Plate, and General Purpose media (HPRG770, Thermo Fisher Scientific), and incubated for 48 hours. 0.5% DMSO was selected as vehicle control to balance the requisite need of DMSO in HepaRG cultures to maintain differentiation (for example, baseline metabolism, proportions of hepatocytes vs. cholangiocytes), while enabling further hepatic receptor pathway activation (for example, PXR and CAR) in response to chemical exposure. 48 hours after plating, the culture medium was replaced with HepaRG Serum-Free Incudtion Media. Cells were exposed to each test chemical in duplicate and maintained in CO2 incubators for another 48 hours. Chemical plates were thawed to room temperature and 200x concentrations of treatment groups were prepared. 8-point conentration-reponse curves were made with the highest exposure at 100 uM, followed by half-log dilutions, all in 0.5% DMSO. Each test plate contained variouse controls, induction positive controls (1mM phenobarbital), cytotoxicity positive controls ([…] aflatoxin B1), vehicle controls (0.5% DMSO), and total lysis controls (0.5% DMSO). Cell morphology images were taken using an Essen IncuCyte FLR automated microscope, with six 96-well plates imaged in about 24 minutes. Images were captured and exported and JPEG files. Spent culture media was transfered to black-well plates for the LDH assay, and remaining media was sorted at -80 C for later use. Cells were treated with RLT buffer and frozen until shipped for gene expression analysis. Total RNA was isolated from the cell suspension in 75 uL of Buffer RLT (Qiagen, Germantown, MD 20874) by Quintiles/Expression Analysis (Durham, NC) using a custom isolation procedure. Total RNA from each plate well was transferred to a preamplification plate. Fluidigm's 96.96 Dynamic ArrayTM (Fluidigm, Amsterdam, the Netherlands) technology was used for gene expression analyses by quantitative reverse transcription polymerase chain reaction (qRT-PCR, performed by Quintiles/Expression Analysis, Durham, NC)89. Standard TaqManTM Assays (Applied Biosystems/ThermoFisher Scientific, Foster City, CA) were used to assess the expression of 93 genes selected based on their selectivity and sensitivity to important hepatic receptors known to be modulated by environmental chemicals; importance in human hepatocyte functionality; and hepatotoxicity. […]

outcome, inactive:
CCCCC(CC)C(=O)O (stereo unspecified), CCC(C)c1ccccc1O (stereo unspecified), OCC(CO)(CBr)CBr, CC(=O)Nc1ccc(O)cc1, CN(C)CCOC(c1ccccc1)c1ccccc1, Cc1[nH]nc2c1N=C(c1ccccc1Cl)c1cc([N+](=O)[O-])ccc1N2, CCCCC=O, CN(Cc1cnc2nc(N)nc(N)c2n1)c1ccc(C(=O)N[C@@H](CCC(=O)O)C(=O)O)cc1, O=C1NS(=O)(=O)c2ccccc21

AC50, active:
CCCCCCCCCCCCCCC 19.8 µM, CCCCCCCCCCCCOS(=O)(=O)O 91.7 µM, O=C(c1ccccc1)c1ccccc1 4.85 µM, CS(=O)(=O)c1ccc([C@@H](CC2CCCC2)C(=O)Nc2cnccn2)cc1Cl 12.2 µM, N=C(N)c1ccc(OCCCCCOc2ccc(C(=N)N)cc2)cc1 4.48 µM, CCCCc1oc2ccccc2c1C(=O)c1cc(I)c(OCCN(CC)CC)c(I)c1 60.7 µM, O=C(CCCN1CCC(O)(c2ccc(Cl)cc2)CC1)c1ccc(F)cc1 79.3 µM
